# Experimental data taken from PubChem BioAssay (NCATS).
# Results filed as inconclusive are left out. The source made the active and inactive calls. Calls follow the shape of the dose curve; as a rule, active = well fitted curve in the direction sought with a large enough effect; inconclusive = small, poorly fitted or top-dose-only effect, or another doubt; inactive = no such curve, though single readings can be large; an effect the other way counts as inactive or inconclusive.
# Experiment: BET inhibitor-based combinations targeting novel dependencies in MECOM-rearranged (r) AML: UCSD-AML1 cell line (AID 2202235); also: nearly all actives have a fitted effect of over 40% in size;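 as to viability (% of control): plate controls were DMSO vehicle wells for no effect and blank wells for full effect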
# Settings: UCSD-AML1 AML cells viability, CellTiter-Glo, 48 h; series mostly up to 46 µM; viability (% of control): at the top concentration
# Outline: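 Luminescent ATP readout (CellTiter-Glo, 15 min at room temperature) after 48 hr drug exposure gave viability. Dose-response curves, normalized to DMSO and empty-well controls, were summarized as area under the curve and its mean-centred Z-score.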
# Potency is read from the fitted curve at half-maximal effect.
Compound,viability (% of control),Potency
COc1ccc2[nH]cc(CCNC(C)=O)c2c1,103% (inactive),
CCC(C)N(C)C(=O)c1cc2ccccc2c(-c2ccccc2Cl)n1 (stereo not given),103% (inactive),
CC(C)NCC(O)c1ccc(NS(C)(=O)=O)cc1 (stereo not given),109% (inactive),
COc1ccc(C2CNC(=O)C2)cc1OC1CCCC1 (stereo not given),115% (inactive),
O=C1CCC(N2C(=O)c3ccccc3C2=O)C(=O)N1 (stereo not given),108% (inactive),
Nc1ncnc2c1ncn2[C@@H]1O[C@H](CO)[C@@H](O)[C@H]1O,116% (inactive),
CCn1cc(C(=O)O)c(=O)c2cc(F)c(N3CCNC(C)C3)c(F)c21 (stereo not given),94.1% [at 15.6 µM] (inactive),
Nc1nc2c(ncn2COC(CO)CO)c(=O)[nH]1,94.5% (inactive),
NCCCCCC(=O)O,107% (inactive),
CC(C)NCC(O)COc1ccc(CCOCC2CC2)cc1 (stereo not given),106% (inactive),
O=C(O)C1CCCN(CCC=C(c2ccccc2)c2ccccc2)C1 (stereo not given),109% (inactive),
NS(=O)(=O)c1cc2c(cc1Cl)NC=NS2(=O)=O,98.7% (inactive),
CCN(CC)CCNC(=O)c1c(C)[nH]c(/C=C2\C(=O)Nc3ccc(F)cc32)c1C,,3.72 µM (active)
CCOC(=O)C(C)(C)Oc1ccc(Cl)cc1,101% (inactive),
COc1cccc(-c2cc(=O)c3ccccc3o2)c1N,119% (inactive),
C[C@@H](c1ncncc1F)[C@](O)(Cn1cncn1)c1ccc(F)cc1F,106% (inactive),
CN1CCC(=C2c3ccccc3CC(=O)c3sccc32)CC1,101% (inactive),

Compound,viability (% of control),Potency
CC12CC3CC(C)(C1)CC(N)(C3)C2,108% (inactive),
Nc1nnc(-c2cccc(Cl)c2Cl)c(N)n1,113% (inactive),
CNC[C@H](O)c1cccc(O)c1,105% (inactive),
NC(=O)c1ncn([C@@H]2O[C@H](CO)[C@@H](O)[C@H]2O)n1,,18.6 µM (active)
CC(C)(C)NCC(O)c1ccc(O)c(CO)c1 (stereo not given),103% (inactive),
COC(=O)Nc1nc2ccc(C(=O)c3cccs3)cc2[nH]1,,0.0833 µM (active)
O=C1N(c2ccccc2)c2ccccc2C1(Cc1ccncc1)Cc1ccncc1,111% (inactive),
Nc1nc2c(ncn2COCCO)c(=O)[nH]1,107% (inactive),
CCCCNc1cc(C(=O)O)cc(S(N)(=O)=O)c1Oc1ccccc1,110% (inactive),
CCCCS(=N)(=O)CCC(N)C(=O)O (stereo not given),115% [at 69.1 µM] (inactive),
NC(=O)c1ncn([C@@H]2O[C@H](CO)[C@@H](O)[C@H]2O)c1O,,inactive
NCCS(=O)(=O)O,120% (inactive),
Cc1cnc(NC(=O)C2=C(O)c3ccccc3S(=O)(=O)N2C)s1,,inactive
Nc1ncn([C@@H]2O[C@H](CO)[C@@H](O)[C@H]2O)c(=O)n1,,4.68 µM (active)
CN(CCOc1ccc(NS(C)(=O)=O)cc1)CCc1ccc(NS(C)(=O)=O)cc1,104% (inactive),
Cc1cc(Cl)ccc1OCCCC(=O)NO,,3.72 µM (active)

# Experiment: BET inhibitor-based combinations targeting novel dependencies in MECOM-rearranged (r) AML: AML-191 cell line (AID 2202236; also: nearly all actives have a fitted effect of over 35% in size;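 as to viability (% of control): plate controls were vehicle wells for no effect and wells without cells for full effect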)
# Settings: AML-191 viability, CellTiter-Glo luminescence, 48 h; series mostly up to 46 µM; viability (% of control): at the top concentration
# Outline: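 Luminescent ATP readout (CellTiter-Glo) after 48 hr drug exposure gives viability. Curves span 11 concentrations and are normalized to DMSO and empty wells. Activity is reported as area under the curve and its Z-transform within each cell line.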
Compound,viability (% of control),Potency
CCCc1c(OCCCOc2ccc(OCC(=O)O)cc2)ccc(C(C)=O)c1O,97.2% (inactive),
COc1ccc2[nH]cc(CCNC(C)=O)c2c1,108% (inactive),
CCC(C)N(C)C(=O)c1cc2ccccc2c(-c2ccccc2Cl)n1 (stereo not given),77.4% (inactive),
COc1ccc(C2CNC(=O)C2)cc1OC1CCCC1 (stereo not given),98% (inactive),
O=C1CCC(N2C(=O)c3ccccc3C2=O)C(=O)N1 (stereo not given),118% (inactive),
Nc1ncnc2c1ncn2[C@@H]1O[C@H](CO)[C@@H](O)[C@H]1O,135% (inactive),
Cc1cccc(-c2[nH]ncc2-c2ccc3ncccc3n2)n1,98.5% (inactive),
CCn1cc(C(=O)O)c(=O)c2cc(F)c(N3CCNC(C)C3)c(F)c21 (stereo not given),96.1% [at 15.6 µM] (inactive),
CNC[C@H](O)c1ccc(O)c(O)c1,94.3% (inactive),
Nc1nc2c(ncn2COC(CO)CO)c(=O)[nH]1,82.8% (inactive),
NCCCCCC(=O)O,108% (inactive),
CC(C)NCC(O)COc1ccc(CCOCC2CC2)cc1 (stereo not given),96.7% (inactive),
O=C(O)C1CCCN(CCC=C(c2ccccc2)c2ccccc2)C1 (stereo not given),114% (inactive),
NS(=O)(=O)c1cc2c(cc1Cl)NC=NS2(=O)=O,108% (inactive),
CCN(CC)CCNC(=O)c1c(C)[nH]c(/C=C2\C(=O)Nc3ccc(F)cc32)c1C,,3.72 µM (active)
CCOC(=O)C(C)(C)Oc1ccc(Cl)cc1,108% (inactive),

Compound,viability (% of control),Potency
COc1cccc(-c2cc(=O)c3ccccc3o2)c1N,,14.8 µM (active)
C[C@@H](c1ncncc1F)[C@](O)(Cn1cncn1)c1ccc(F)cc1F,102% (inactive),
CN1CCC(=C2c3ccccc3CC(=O)c3sccc32)CC1,93.3% (inactive),
CC12CC3CC(C)(C1)CC(N)(C3)C2,96.6% (inactive),
CC(C(=O)O)c1cccc(C(=O)c2ccccc2)c1 (stereo not given),107% (inactive),
Nc1nnc(-c2cccc(Cl)c2Cl)c(N)n1,102% (inactive),
CC(C)(C)NCC(O)c1ccc(O)c(CO)c1 (stereo not given),98.8% (inactive),
COC(=O)Nc1nc2ccc(C(=O)c3cccs3)cc2[nH]1,,0.0661 µM (active)
Nc1nc2c(ncn2COCCO)c(=O)[nH]1,112% (inactive),
CCCCNc1cc(C(=O)O)cc(S(N)(=O)=O)c1Oc1ccccc1,118% (inactive),
CCCCS(=N)(=O)CCC(N)C(=O)O (stereo not given),103% [at 69.1 µM] (inactive),
NC(=O)c1ncn([C@@H]2O[C@H](CO)[C@@H](O)[C@H]2O)c1O,,inactive
NCCS(=O)(=O)O,114% (inactive),
Cc1cnc(NC(=O)C2=C(O)c3ccccc3S(=O)(=O)N2C)s1,,inactive
Nc1ncn([C@@H]2O[C@H](CO)[C@@H](O)[C@H]2O)c(=O)n1,,5.25 µM (active)
Cc1cc(Cl)ccc1OCCCC(=O)NO,,3.72 µM (active)
